SW480 rerep: inducers of DNA re-replication in SW480 colon cancer cells | SW480 DNA re-replication, Hoechst DNA content imaging, 48 h | Potency, µM (top dose mostly 46.1 µM), without a hit: at the highest dose re-replication activation, usual class: activators | 340,000 compounds, 1.8% hits; note: % of control where 0% means no effect; nearly all actives have a fitted effect of over 55% in size
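250 cells/well; 23 nL cpd via pin tool; 48 hr, 37 C, 5% CO2; Hoechst 40 min; imager read of total nuclear intensity, ex 405/em 500-530 nm.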
MCF10A rereplic: inducers of DNA re-replication in MCF 10A breast cells; MCF 10A DNA re-replication, Hoechst nuclear intensity, 48 h; Potency, µM (highest dose often 46.1 µM), inactives show at the top dose activity, positive = re-replication, usual class: activators; 350,000 compounds, 2.9% hits; AID 624296; note: % of control where 0% means no effect; nearly all actives have a fitted effect of over 50% in size
KB-V1 MDR tox: kills drug-selected multidrug resistant KB-V1 cells; KB-V1 MDR cells viability, CellTiter-Glo, 72 h; AID 1347076; Potency, µM (top dose mostly 46.1 µM), actives largely listed as cytotoxic; 400,000 compounds, 3.4% hits; note: % is set by controls: 0 for no effect and ±100 for the full control effect; nearly all actives have a fitted effect of over 60% in size
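Readout: CellTiter-Glo luminescence, 10 min after addition. Cells: KB-V1 MDR subline, 72 h at 37 degrees C with compound. Analysis: corrected, normalized data fitted to concentration-effect curves.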
KB-3-1 tox: kills parental KB-3-1 adenocarcinoma cells; KB-3-1 viability, CellTiter-Glo ATP luminescence, 72 h; AID 1347075; 400,000 compounds, 1.4% hits; Potency, µM (doses to about 46.1 µM), most hits filed as cytotoxic; note: % is set by controls: 0 for no effect and ±100 for the full control effect; nearly all actives have a fitted effect of over 60% in size
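Here the drug-naive KB-3-1 line serves as comparator for MDR sub-line selectivity; cells received compound titrations, 72 h at 37 °C, then CellTiter-Glo readout.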
HT1080 IDH1KD tx: toxicity to HT-1080 IDH1 knockdown cells (counter line) | Potency, µM (series often up to 46.1 µM), for the others: at the highest dose activity, negative = toxicity, most hits filed as cytotoxic | HT-1080 IDH1 knockdown viability, ATP luminescence, 48 h | 360,000 compounds, 2% hits;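 note: 0% = DMSO wells and -100% = cell-free medium wells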
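Knockdown cells (IDH1KD HT-1080) received compounds 2 h after plating at 750 cells/well and were kept 48 h at 37 °C in 5% FBS RPMI. A CellTiter-Glo luminescence read gave % activity for curve fitting.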
HT1080NT lethal: kills 2HG-producing HT-1080-NT fibrosarcoma cells | HT-1080-NT fibrosarcoma viability, CellTiter-Glo ATP luminescence, 48 h | Potency, µM (top dose mostly 46.1 µM), for inactives: at the highest dose activity, negative = less viability, hits mostly cytotoxic | 360,000 compounds, 1.6% hits;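 note: NT is the 2HG producing partner of a matched IDH1 knockdown line; 0% = DMSO-treated cells and -100% = media-only wells without cells; nearly all actives have a fitted effect of over 55% in size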
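Viability of the 2HG-overproducing fibrosarcoma line after 48 hours of compound exposure at 37 degrees C was determined by luminescence with CellTiter-Glo, and concentration-effect curves were then fitted and categorized.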
The depositor's hits bear a star; i = inactive; ? = inconclusive; · = not tested or not shown; ! = not confirmed by another sample; [ ] = dose if it differs, or a comment. An excerpt weighted towards active compounds, which were near 7.9% of everything screened. Calls come from the whole dose curve; as a rule, active = well fitted curve in the direction sought with a large enough effect; inconclusive = small, poorly fitted or top-dose-only effect, or another doubt; inactive = no such curve, though single readings can be large; an effect the other way counts as inactive or inconclusive. Potency is the fitted concentration of half-maximal effect.

SMILES	SW480 rerep	MCF10A rereplic	KB-V1 MDR tox	KB-3-1 tox	HT1080 IDH1KD tx	HT1080NT lethal
COc1ccc(CN2CCN(C(=O)c3cccs3)CC2)cc1	?	10.5%	20.6µM*	i	-1.3%	-3.6%
CC(C)NC(=O)CSc1nc(-c2cccs2)cc(-c2ccccc2)c1C#N	17.5%	?	i	i	-0.3%	19.4%
Cc1cc(C)c2nc(C)cc(N/N=C/c3ccc(O)cc3)c2c1	4.11µM*	14.6µM*	?	?	5.8µM*	5.17µM*
COc1ccc(S(=O)(=O)N2CCCCCC2)cc1C(=O)N(C)CC(=O)Nc1ccc(F)cc1	-349.1%	8.5%	i	i	-0.4%	-6.1%
CC(CN1CCC(n2nccc2NC(=O)CCCc2ccccc2)CC1)c1ccccc1 (stereo not given)	?	20.8%	i	i	-14.8%	7.7%
CN(Cc1ccccc1)C(=O)c1[nH]cnc1C(=O)NCc1ccccc1	-16.4%	?	i	i	10.2%	0.0%
Cc1ccc(C)c(N2CCN(C(=O)CCc3nc(-c4ccc(Br)cc4)no3)CC2)c1	20.6%	20.8%	i	i	-1.1%	-2.5%
Clc1ccc(CN(Cc2ccccc2)C(c2cccs2)c2nnnn2C2CCCC2)cc1 (stereo not given)	?	?	?	i	-16.9%	-16.2%
CCCCCCCNC(=O)C1(CC2CC(c3ccc(Cl)cc3)=NO2)CCN(C(=O)OC(C)(C)C)CC1 (stereo not given)	0.5%[9.22 µM]	?	i	i	11.5%	1.0%
N=c1sccn1CC(=O)N1N=C(c2ccc(Cl)cc2)CC1c1ccco1 (stereo not given)	4.0%	-8.4%	?	i	?	32.6µM*
COc1cc(CN2CCN(S(=O)(=O)c3ccccc3)CC2)cc(OC)c1OC	0.7%	0.0%	i	i	-1.3%	0.4%
COc1ccccc1N1CCN(C(=O)c2cc(-c3ccccc3)on2)CC1	-5.5%	?	?	i	-11.8%	-8.6%
Cc1ccccc1NC(=S)NCCc1c[nH]c2ccccc12	7.8%	8.5%	i	i	-0.5%	-1.9%
Cc1ccc(S(=O)(=O)N2CC(C(=O)O)Oc3ccccc32)cc1 (stereo not given)	-1.9%	0.4%	?	i	-1.4%	0.4%
O=C(COC(=O)c1ccccc1NS(=O)(=O)c1cccs1)NC1CCCCC1	-2.5%	2.8%	i	i	1.5%	-0.3%
Cc1ccc(OCC(=O)NC(=S)Nc2cccc(NC(=O)c3ccc(Cl)cc3Cl)c2)cc1	-7.2%	22.3%	?	i	-15.8%	-7.3%
Cc1ccccc1-n1nc(C)c2cc(C(=O)N3CCN(S(=O)(=O)c4ccccc4)CC3)sc21	-6.5%	6.7%	23.1µM*	i	11.2%	9.1%
CC(=O)c1c(C)[nH]c(C(=O)OCC(=O)Nc2ccc(Cl)c(S(=O)(=O)N(C)C)c2)c1C	-4.2%	?	?	?	23.1µM*	?
Cc1ccc(C(=O)NC2CCc3ccccc3C2=O)cc1 (stereo not given)	1.2%	-5.7%	i	i	1.3%	20.8%
Cc1ccc(CCNC(=O)c2ccc(CS(=O)(=O)Cc3ccccc3F)o2)cc1	2.0%	27.2%	5.8µM*!	i	-4.7%	-6.9%
Cc1ccc2[nH]c3c(NCc4ccccc4)ncnc3c2c1	-7.4%	?	i	i	-22.9%	-15.7%
C=C1CCC2C(C)(C)[C@H](O)CC[C@@]2(C)[C@@H]1COc1cc(=O)oc2ccccc12 (stereo not given in full)	-2.9%	?	i	i	?	?
CCOc1cccc(C(=O)Nc2cccc(-c3nnc(-c4ccc(C)cc4)o3)c2)c1	0.7%	3.66µM*	?	13µM*	-1.6%	-7.6%
Cc1oc(-c2ccccc2Cl)nc1CS(=O)CC(=O)NC1CC1 (stereo not given)	3.6%	14.4%	i	i	9.9%	12.7%
O=C(/C=C/Nc1ccc([N+](=O)[O-])cc1Br)c1cccc2ccccc12	?	2.5%	i	23.1µM*	1.4%	-3.6%

Screening results: PubChem, National Center for Advancing Translational Sciences (NCATS)
